Screening results: PubChem BioAssay, Buhrlage Lab, Dana-Farber Cancer Institute and Novartis Institutes for BioMedical Research (Cambridge, Mass)
USP8 inh – inhibitors of human USP8 deubiquitinase; P40818; purified USP8, Ub-rhodamine cleavage fluorescence, 30 min; inhibition, % at 20 µM; 47,000 compounds, 4.2% hits; AID 1645853
USP17 block – inhibitors of human USP17 deubiquitinase. A8MUK1. purified USP17, Ub-rhodamine cleavage fluorescence, 3 h. inhibition, % at 50 µM. 47,000 compounds, 6.5% hits
USP28 inh – blocks human USP28 ubiquitin-rhodamine cleavage | purified USP28, Ub-rhodamine cleavage fluorescence, 30 min | inhibition, % at 25 µM | 47,000 compounds, 3% hits | AID 1645857
USP10 block – inhibitors of human USP10 deubiquitinase; Q14694; purified USP10, Ub-rhodamine fluorescence, 60 min; inhibition, % at 20 µM; 47,000 compounds, 1.1% hits
USP30 inh – human USP30 deubiquitinase inhibition | purified USP30, Ub-rhodamine cleavage fluorescence | inhibition, % at 25 µM | Q70CQ3 | 47,000 compounds, 5.3% hits
Starred values were filed as active, the others as inactive. Rows were chosen to be rich in hits. Some 13% of all compounds tested hit in one or more screens of this group. Rule as the data show it: active = inhibition above about 30%; inactive = the rest.

Screening Cc1cc(NC(=O)Cn2c(C)cc(-c3nnc(C4CC4)o3)c2C)ccc1F returned USP8 inh -0.4, USP17 block 34.5*, USP28 inh 29.8, USP10 block -1.9 and USP30 inh 43.8*.
CN1C(=O)CCCC12CCCN(C(=O)Nc1cccc(F)c1)C2 (stereo not drawn) was read as USP8 inh -18.1, USP17 block -4.5, USP28 inh -4.8, USP10 block 0.8 and USP30 inh 0.4.
Screening CNc1cccc(C2CN(C(=O)c3n[nH]c4c3CCC4)CCO2)n1 (stereo not drawn) returned USP8 inh 0.0, USP17 block -5.2, USP28 inh -6.0, USP10 block -2.2 and USP30 inh -6.5.
`CC(C)C(=O)N1CCc2cc(-c3csc(NC(=O)c4ccccn4)n3)ccc21` gave USP8 inh -72.7, USP17 block -28.6, USP28 inh -24.1, USP10 block -3.6 and USP30 inh -92.4.
Cc1cc(Cl)c2c(c1)[C@]1(C(=O)N2)N2CCC[C@H]2[C@@H](C(=O)c2cc3ccccc3o2)[C@]12C(=O)Nc1ccccc12 was read as USP8 inh 41.1*, USP17 block 63.3*, USP28 inh -18.6, USP10 block -5.1 and USP30 inh -47.7.
`CC(=O)N1CCCC1c1nnc2n1CCN(C(=O)CC1CCCCC1)CC2` (stereo not drawn) gave USP8 inh 7.0, USP17 block 16.1, USP28 inh 13.6, USP10 block -1.0 and USP30 inh 19.0.
Screening O=C(Nc1ccccc1Cl)c1ccn(COc2ccccc2F)n1 returned USP8 inh 34.5*, USP17 block 66.4*, USP28 inh 29.0, USP10 block 4.9 and USP30 inh 56.8*.
